KB-V1 MDR tox: qHTS assay for MDR1-selective chemotherapeutics: Primary screen using the drug-selected MDR subline cells KB-V1; KB-V1 MDR cells viability, CellTiter-Glo, 72 h; Potency, µM (titrated, usually from 46.1 µM), most hits filed as cytotoxic; hit rate 3.4% among 400,000; AID 1347076, 2019; note: % is set by controls: 0 for no effect and ±100 for the full control effect; nearly all actives have a fitted effect of over 60% in size
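In this primary screen, KB-V1 cells overexpressing P-gp are incubated with library compounds (lowest to highest concentration) for 72 h at 37 degrees C before a luminescent ATP viability read.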
HT1080-NT tox: qHTS for induction of synthetic lethality in tumor cells producing 2HG: qHTS for the HT-1080-NT fibrosarcoma cell line; Potency, µM (top dose mostly 46.1 µM), inactives show at the highest dose activity, negative = less viability, usual class: cytotoxic; AID 686970, 2013; HT-1080-NT fibrosarcoma viability, CellTiter-Glo ATP luminescence, 48 h; hit rate 1.6% among 360,000;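 note: NT is the 2HG producing partner of a matched IDH1 knockdown line; 0% = DMSO-treated cells and -100% = media-only wells without cells; nearly all actives have a fitted effect of over 55% in size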
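Read-out is CellTiter-Glo luminescence after 10 minutes at room temperature, following 48 hours' compound treatment of HT-1080-NT cells (750 cells/well, RPMI, 5% FBS, 37 degrees C).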
SW480 rerep: A quantitative high throughput screen for small molecules that induce DNA re-replication in SW480 colon adenocarcinoma cells. SW480 DNA re-replication, Hoechst DNA content imaging, 48 h. Potency, µM (doses to about 46.1 µM), for inactives: at the highest dose re-replication activation, hits mostly activators. hit rate 1.8% among 340,000. AID 624297, 2012; note: % of control where 0% means no effect; nearly all actives have a fitted effect of over 55% in size
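Image-based read-out: total Hoechst fluorescence of nuclei (405 nm excitation, 500-530 nm emission), with hits raising the fraction of high-intensity nuclei. SW480 colon cells incubated 48 hr with compounds at 37 C.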
KB-3-1 tox: qHTS assay for MDR1-selective chemotherapeutics: Primary screen using the parental adenocarcinoma cell KB-3-1 | KB-3-1 viability, CellTiter-Glo ATP luminescence, 72 h | Potency, µM (top dose mostly 46.1 µM), actives largely listed as cytotoxic | hit rate 1.4% among 400,000 | AID 1347075, 2019; note: % is set by controls: 0 for no effect and ±100 for the full control effect; nearly all actives have a fitted effect of over 60% in size
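Viability of parental KB-3-1 cells, measured by CellTiter-Glo luminescence, followed a 72 h incubation at 37 °C with pinned compounds in phenol-red-free DMEM containing 10% FBS.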
HT1080 IDH1KD tx: qHTS for induction of synthetic lethality in tumor cells producing 2HG: qHTS for the HT-1080-IDH1KD cell line; HT-1080 IDH1 knockdown viability, ATP luminescence, 48 h; Potency, µM (doses to about 46.1 µM), for the others: top-dose activity, negative = toxicity, usual class: cytotoxic; hit rate 2% among 360,000;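 note: 0% = DMSO wells and -100% = cell-free medium wells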
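In this qHTS, HT-1080 cells depleted of IDH1 are exposed for 48 h at 37 °C to compound titrations. Toxicity is scored from CellTiter-Glo luminescence, with DMSO as full viability and medium alone as none.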
MCF10A rereplic: A quantitative high throughput screen for small molecules that induce DNA re-replication in MCF 10a normal breast cells. MCF 10A DNA re-replication, Hoechst nuclear intensity, 48 h. Potency, µM (highest dose often 46.1 µM), for the others: at the top dose activity, positive = re-replication, most hits filed as activators. hit rate 2.9% among 350,000; note: % of control where 0% means no effect; nearly all actives have a fitted effect of over 50% in size
Numbers without * were called inactive; i = inactive; ? = inconclusive; . = no result shown; ! = repeats disagree; [ ] = remark or other dose. An excerpt weighted towards active compounds, which were near 7.9% of everything screened. Calls come from the whole dose curve; as a rule, active = well fitted curve in the direction sought with a large enough effect; inconclusive = small, poorly fitted or top-dose-only effect, or another doubt; inactive = no such curve, though single readings can be large; an effect the other way counts as inactive or inconclusive. Potency is the fitted concentration of half-maximal effect.

SMILES | KB-V1 MDR tox | HT1080-NT tox | SW480 rerep | KB-3-1 tox | HT1080 IDH1KD tx | MCF10A rereplic
CCCN1CCN(c2ncnc3c2nnn3Cc2ccccc2)CC1 | 16µM* | -16% | 21µM* | ? | ? | ?
COc1ccc(C(C(=O)NC2CCCC2)N(Cc2cccnc2)C(=O)Cc2cccs2)cc1OC (stereo not given) | i | 0% | 12% | i | 12% | -5%
O=C(CSc1nc(C2CCCCC2)n(-c2ccccc2)n1)NCCN1C(=O)CSC1=O | i | 3% | -9% | i | -3% | 2%
Cc1cccc(Cn2c(NCC(C)O)nc3c2c(=O)n(C)c(=O)n3C)c1 (stereo not given) | i | -6% | 1% | i | -12% | 9%
CSc1nc(N2CCOCC2)c2c3c(sc2n1)CCCC3 | ? | -11% | -5% | i | -8%[9.24 µM] | 22%
C=CCn1c(SCc2csc(C)n2)nc2sc3c(c2c1=O)CCCC3 | i | -13% | 3% | ? | ? | 16µM*
COc1ccc(C2C(C(=O)c3ccco3)=C(O)C(=O)N2CCN2CCOCC2)cc1 (stereo not given) | i | 24% | 10% | i | 9% | ?
CN(C)CCNC(=O)COc1cccc2c1OC(C)(C)C2 | i | 11% | 14% | i | 12% | -7%
CCOC(=O)COc1cccc2c(=O)n(CC(=O)NCc3ccc(F)cc3)ccc12 | 1.5µM* | 1.2µM* | ? | 0.58µM* | 1µM* | ?
O=S(=O)(c1ccccc1)c1nc(-c2cccc(Cl)c2)oc1NCc1ccccc1 | i | . | . | i | . | .
CNC(=S)Nc1ccc(-c2nc3ccc(C)cc3s2)cc1 | i | ? | ? | i | 2% | 22µM*
COc1ccc(C(=O)OCC(=O)N(C)C2CCS(=O)(=O)C2)cc1S(=O)(=O)N1CCCc2ccccc21 (stereo not given) | i | -16% | -1% | i | -10% | -7%
O=C(Cc1ccc(Cl)cc1)N1CCOCC1 | i | 13% | -3% | i | 21% | -6%
CN(CCCNC(=O)c1cc2c(Cl)nc3ccccc3c2s1)Cc1ccccc1 | i | 16µM* | 21µM* | i | 16µM* | ?
NS(=O)(=O)c1ccc(NC2=CC(=O)C(=O)c3ccccc32)cc1 | i | ? | 3.3µM* | ? | ? | ?
CCCOc1ccc(CCc2n[nH]c(=S)n2Cc2ccccc2)cc1 | i | ? | 2% | i | ? | 21µM*
CCOC(=O)C1=C(O)/C(=C/c2ccc(-c3ccccc3C(=O)O)o2)SC1=Nc1ccc(C)cc1 | i | -1% | ? | i | -26% | 13µM*
COc1cc(OC)nc(NC(=O)CN2CCN(c3ccc(F)cc3)CC2)n1 | 23µM* | 6% | -12% | i | -8% | 5%
CC(=C/c1ccccc1)/C=N/n1cnnc1 | i | -1% | -17% | i | 1% | -2%
C/C(CCC12CC3CC(CC(C3)C1)C2)=N\NC(N)=S | i | ? | 3.3µM* | i | ? | ?
CCCn1cnc2cc(NCc3ccc(Br)cc3)ccc21 | i | -10% | -4% | i | -15% | ?
CCc1cc(C(=O)N(CC)CC(=O)Nc2ccc(OC)cc2)sc1C | 18µM* | -1% | 9% | i | 2% | ?
COc1ccc(NS(=O)(=O)c2cc(C)ccc2C)cc1 | i | -25% | ? | 7.3µM* | ? | ?
COc1cc2c(cc1OC)C(c1ccc3c(c1)OCO3)C1=C(CC(C)(C)CC1=O)N2 (stereo not given) | 0.73µM* | 3% | -4% | i | -1% | ?
COc1cc2c(cc1OC)C(C(=O)NCCN1CCOCC1)C1c3ccccc3CCN1C2=O (stereo not given) | i | 7% | 2% | i | 2% | 6%
SMILES | KB-V1 MDR tox | HT1080-NT tox | SW480 rerep | KB-3-1 tox | HT1080 IDH1KD tx | MCF10A rereplic
CCOC(=O)CNC(=O)CN1CCC(c2nc3ccccc3[nH]2)CC1 | i | 0% | -1% | i | 0% | -12%
Clc1ccc(/C=C/c2ncc3ccccn23)cc1 | ? | -13% | 23µM* | i | -18% | 18µM*
C[C@@H]1CN([C@@H](C)CO)C(=O)CCCn2nncc2CO[C@H]1CN(C)C(=O)CCC(F)(F)F | i | 0% | . | i | 9% | .
COc1ccc(NC(=O)c2ccco2)cc1NC(=O)c1cccs1 | 8.2µM* | 3% | -6% | i | 3% | 5%
CCc1ccccc1NNC(=O)c1snnc1C | i | 12µM* | 12µM* | i | ? | ?
COc1ccc(Cc2nnc(SCC(=O)NC(C)c3ccccc3)o2)cc1 (stereo not given) | 21µM* | 2% | -1% | i | 5% | 8%
COc1cc(/C=C/C(=O)N2CCN(C(=O)/C=C/c3cc(OC)c(OC)c(OC)c3)CC2)cc(OC)c1OC | i | 19% | -1% | i | 15% | 1%
CC(C)(C)c1ccc(/C=C(\c2nc3ccccc3[nH]2)S(=O)(=O)c2ccccc2)cc1 | ? | 6.5µM* | 8.2µM* | ? | 6.5µM* | 5.2µM*
Oc1c(I)cc(Cl)c2cccnc12 | ? | ? | ? | i | 12µM* | ?
CCc1nc2ccc(C(=O)NCCCn3ccnc3)cn2c1N(CC)Cc1cccc(Br)c1 | i | ? | . | i | ? | .
Nc1nonc1-n1nnc(C(=O)N/N=C/c2cccnc2)c1CSC1=NCCS1 | i | ? | 6% | i | ? | 18µM*
CNS(=O)(=O)c1cnccc1N1CCN(c2cccc(Cl)c2)CC1 | i | -10% | -3% | i | 1% | -2%
O=C(NCCc1c[nH]c2ccccc12)/C(=C/c1cccnc1)NC(=O)c1cccs1 | i | 15% | 4% | i | 0% | -1%
COc1ccccc1-n1cnnc1SCC(=O)Nc1cc(C)on1 | i | ? | ? | i | ? | 11%
Cc1cc(-c2cccc([N+](=O)[O-])c2)nc2ccccc12 | i | -2% | -2% | i | 2% | -1%
COc1nc(-c2ccccc2)ccc1-c1noc(-c2cccnc2)n1 | i | 9%[9.24 µM] | -2% | i | -1% | -2%
O=C(NCc1ccccc1)C1Cc2c(-c3ccc(Cl)cc3)ccnc2O1 (stereo not given) | 1.5µM* | ? | . | 5.8µM* | 0.73µM* | .

From PubChem BioAssay
